Data: PubChem BioAssay (Tox21)
Where “and” joins values, the source holds several entries; their conditions need not be identical. Equal entries are not always repeated. Records with an inconclusive call do not appear. Where a structure was tested more than once in an assay, its records may differ in their call. Calls of active or inactive are those of the source. Unless noted, calls follow the shape of the dose curve; as a rule, active = well fitted curve in the direction sought with a large enough effect in the repeat runs; inconclusive = weak or mixed curves; inactive = no such curve, though single readings can be large; an effect the other way counts as inactive or inconclusive.

What was measured:
[1] = qHTS assay for small molecule agonists of the p53 signaling pathway - cell viability (AID 651633; calls by dose curve; also: nearly all actives have a fitted effect of over 30% in size; also: potency is read from the fitted curve at half-maximal effect)
Summary of the method: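 Viability counter-read: CellTiter-Glo luminescence (30 min, room temperature) in the same p53RE-bla plates. These plates had been exposed to compounds for 16 h at 37 C.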

[2] = qHTS assay for small molecules that induce genotoxicity in human embryonic kidney cells expressing luciferase-tagged ATAD5 - cell viability (AID 651634; calls by dose curve; also: nearly all actives have a fitted effect of over 25% in size; also: potency is read from the fitted curve at half-maximal effect)
Summary of the method: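 Here HEK293T cells with the ATAD5 luciferase reporter are incubated with test compounds for 15.5 hr, and cytotoxicity is then gauged by measuring protease activity in live cells using fluorescence.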

[3] = qHTS assay for small molecule disruptors of the mitochondrial membrane potential - cell viability (AID 720634; calls by dose curve; also: nearly all actives have a fitted effect of over 20% in size; also: potency is read from the fitted curve at half-maximal effect)
Summary of the method: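 Viability of HepG2 cells is scored from ATP content by luminescence; cells are exposed to compound for 1 hr at 37 C and 5% CO2, then dosed with m-MPI dye before the CellTiter-Glo reagent.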

[4] = qHTS assay for small molecule disruptors of the mitochondrial membrane potential (AID 720635); also: potency is read from the fitted curve at half-maximal effect
Summary of the method: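 Mitochondrial membrane potential tracked with Mito-MPS dye, red aggregates (ex 540/em 590 nm) against green monomers (ex 490/em 535 nm). Compound treatment 1 hr at 37C, dye 30 min in HepG2.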

[5] = qHTS assay to test for compound auto fluorescence at 590 nm (red) in HepG2 cells (AID 720674)
Summary of the method: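 We screened compounds on adherent HepG2 cells, incubating them for an hour at 37 C in 5% CO2 before reading emission at 590 nm under 540 nm excitation; values reflect equivalence to Rose Bengal sodium fluorescence.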

[6] = qHTS assay to test for compound auto fluorescence at 460 nm (blue) in HEK293 cells (AID 720678); also: potency is read from the fitted curve at half-maximal effect
Summary of the method: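 Intrinsic compound fluorescence is recorded in live HEK293 cultures after overnight incubation at 37C, 5% CO2, using excitation 405 nm and emission 460 nm. Values are referenced to triamterene.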

[7] = qHTS assay to test for compound auto fluorescence at 590 nm (red) in HEK293 cells (AID 720679)
Summary of the method: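 Red autofluorescence, HEK293 cells: 2,000 cells/well; attach 4-5 hr 37C; add 23 nL cpd or DMSO; incubate o/n 37C 5% CO2; read Ex540/Em590; Rose Bengal sodium reference.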

[8] = qHTS assay to test for compound auto fluorescence at 535 nm (green) in HEK293 cells (AID 720680)
[9] = qHTS assay to test for compound auto fluorescence at 460 nm (blue) in HEK293 cell free culture (AID 720681); also: potency is read from the fitted curve at half-maximal effect
Summary of the method: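 Blue fluorescence (Ex 405/Em 460 nm, triamterene-equivalent) was read immediately after pin transfer of compound or DMSO into medium (DMEM, 10% FBS) without cells.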

[10] = qHTS assay to test for compound auto fluorescence at 535 nm (green) in HEK293 cell free culture (AID 720682)
Summary of the method: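 Read-out: 485/535 nm fluorescence intensity, calibrated against fluorescein. Medium only (DMEM + 10% FBS, no cells); test compound or DMSO vehicle added by pintool before plate reading.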

[11] = qHTS assay to test for compound auto fluorescence at 590 nm (red) in HepG2 cell free culture (AID 720684)
Summary of the method: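 No cells present: MEM + 10% FBS only. Compound pinned in, red label read (540/590 nm). Activity = fluorescence equivalent to Rose Bengal sodium.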

[12] = qHTS assay to test for compound auto fluorescence at 460 nm (blue) in HepG2 cell free culture (AID 720685)
Summary of the method: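 Cell-free plates of MEM plus 10% FBS received 23 nL compound or DMSO vehicle; blue-channel (405/460 nm) intensity scored against triamterene as reference fluorophore.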

[13] = qHTS assay to test for compound auto fluorescence at 535 nm (green) in HepG2 cell free culture (AID 720686)
[14] = qHTS assay to test for compound auto fluorescence at 460 nm (blue) in HepG2 cells (AID 720687)
Summary of the method: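 Blue-channel autofluorescence (Ex/Em 405/460 nm, triamterene-equivalent) was measured after 1 hr compound exposure at 37 C, 5% CO2. Cells were HepG2, plated overnight at 37 C in MEM plus 10% FBS.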

[15] = target: Glucocorticoid receptor (Homo sapiens) (UniProt P04150); assay: qHTS assay to identify small molecule agonists of the glucocorticoid receptor (GR) signaling pathway (AID 720691; active = well fitted activation curve with a large enough effect in the signal ratio in the repeat runs, not every such curve was filed as active; the % refers to the signal ratio)
Summary of the method: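 Compounds in DMSO, alongside positive controls, were added to GR-bla HeLa reporter cells and incubated 18 h at 37 C; GRE-driven beta-lactamase was detected by fluorescence after 2 h with FRET substrate at room temperature.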

[16] = target: Glucocorticoid receptor (Homo sapiens) (UniProt P04150); assay: qHTS assay to identify small molecule antagonists of the glucocorticoid receptor (GR) signaling pathway (AID 720692; active = well fitted inhibition curve with a large enough effect in the signal ratio in the repeat runs, not every such curve was filed as active; the % refers to the signal ratio; also: potency is read from the fitted curve at half-maximal effect)
Summary of the method: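 In a 1536-well cell format, compounds were added 4 h after seeding GR-bla HeLa cells, together with dexamethasone at 5 nM final; reporter activity was measured by FRET-substrate fluorescence following 18 h at 37 C.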

[17] = qHTS assay for small molecules that induce genotoxicity in human embryonic kidney cells expressing luciferase-tagged ATAD5 (AID 651632); also: nearly all actives have a fitted effect of over 15% in size
Summary of the method: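 DMSO vehicle served as the control. HEK293T reporter cells, 16 hr at 37C, then 30 min Amplite at room temperature; ATAD5 induction is measured as luciferase activity.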

[18] = qHTS assay to test for compound auto fluorescence at 590 nm (red) in HEK293 cell free culture (AID 720683)
Summary of the method: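 Red-channel autofluorescence of compounds in culture medium (DMEM, 10% FBS), no cells, measured at 540/590 nm. Rose Bengal sodium is the reference fluorophore for equivalence.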

[19] = qHTS assay to test for compound auto fluorescence at 535 nm (green) in HepG2 cells (AID 720675)
% is scaled to controls: 0 for no effect and ±100 for the full control effect; tags tell the direction and shape of the fitted curve or compound fluorescence and quenching.

Sequence of Glucocorticoid receptor (Homo sapiens) (P04150 whole entry, looked up): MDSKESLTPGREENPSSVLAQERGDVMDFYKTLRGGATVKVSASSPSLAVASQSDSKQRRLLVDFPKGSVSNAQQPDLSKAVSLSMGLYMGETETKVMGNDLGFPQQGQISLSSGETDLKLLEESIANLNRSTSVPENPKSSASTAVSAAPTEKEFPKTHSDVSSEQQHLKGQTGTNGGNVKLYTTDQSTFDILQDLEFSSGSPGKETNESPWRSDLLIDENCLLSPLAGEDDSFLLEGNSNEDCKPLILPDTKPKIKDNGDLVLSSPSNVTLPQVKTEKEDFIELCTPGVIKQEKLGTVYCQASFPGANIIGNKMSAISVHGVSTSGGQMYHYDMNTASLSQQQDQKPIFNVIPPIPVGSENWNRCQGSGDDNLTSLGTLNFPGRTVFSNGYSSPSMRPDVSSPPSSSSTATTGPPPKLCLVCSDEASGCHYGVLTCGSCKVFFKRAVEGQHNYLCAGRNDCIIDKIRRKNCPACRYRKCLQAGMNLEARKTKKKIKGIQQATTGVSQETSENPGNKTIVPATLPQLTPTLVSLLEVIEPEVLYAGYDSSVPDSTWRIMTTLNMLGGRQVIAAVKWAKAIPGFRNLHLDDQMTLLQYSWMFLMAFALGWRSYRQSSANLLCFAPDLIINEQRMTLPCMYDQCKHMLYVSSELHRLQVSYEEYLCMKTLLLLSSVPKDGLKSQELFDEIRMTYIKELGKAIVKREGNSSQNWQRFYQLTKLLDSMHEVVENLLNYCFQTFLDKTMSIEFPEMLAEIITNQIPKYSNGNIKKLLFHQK

CCc1cccc(CC)c1NC(=O)CN(CC(=O)O)CC(=O)O
inactive: Potency [1] | Potency [2] | Potency [3] | Potency [4] | fluorescence, relative to Rose Bengal [5] 0.215% [at 18.6 µM] | fluorescence, % of triamterene [6] -0.194% [at 18.6 µM] | fluorescence, % of fluorescent control [7] -0.732% [at 18.6 µM] | fluorescence, % of fluorescein [8] 0.0114% [at 18.6 µM] | fluorescence, % of fluorescent control [9] 0.0332% [at 18.6 µM] | activity change [10] 0.0655% [at 18.6 µM, stronger effect = higher value] | fluorescence, % of Rose Bengal [11] -0.249% [at 18.6 µM] | fluorescence, % of fluorescent control [12] -0.0593% [at 18.6 µM] | fluorescence, % of fluorescein control [13] 0.0075% [at 18.6 µM] | fluorescence, % of fluorescent control [14] 0.148% [at 18.6 µM] | Potency [15] | Potency [16]

CCOC(=O)c1ccc(C2CCC(NC[C@H](O)COc3ccc(O)c(NS(C)(=O)=O)c3)CC2)cc1 (some centres undefined)
inactive: Potency [17] | Potency [2] | Potency [3] | Potency [5] | Potency [7] | Potency [8] | Potency [9] | Potency [10] | Potency [18] | Potency [11] | Potency [12] | Potency [13] | Potency [14]

Nc1cc(Cl)c(O)c(Cl)c1
inactive: Potency [2] | Potency [3] | Potency [5] | Potency [19] | Potency [7] | Potency [8] | Potency [10] | Potency [11] | Potency [12] | Potency [13] | Potency [15]
active: Potency [4] 7.7 µM

OCCN1CCN(CCCN2c3ccccc3Sc3ccc(C(F)(F)F)cc32)CC1
active: Potency [1] 26.6 µM
inactive: Potency [17] | Potency [3] | Potency [5] | Potency [19] | Potency [6] | Potency [7] | Potency [9] | Potency [10] | Potency [18] | Potency [11] | Potency [12] | Potency [14] | Potency [15]

O=c1oc2cc(O)ccc2c2oc3cc(O)ccc3c12
active: Potency [9] 5.01 µM
inactive: Potency [1] | Potency [2] | Potency [3] | Potency [5] | Potency [19] | Potency [7] | Potency [8] | Potency [10] | Potency [18] | Potency [11] | Potency [15]

CC[N+](CC)(CC)CCOc1ccc(/C=C/c2ccccc2)cc1
inactive: Potency [1] | Potency [2] | Potency [3] | Potency [5] | Potency [19] | Potency [7] | Potency [9] | Potency [10] | Potency [18] | Potency [11] | Potency [13] | Potency [15] | Potency [16]

Cc1ccc(O)c(N)c1
inactive: Potency [3] | Potency [5] | Potency [19] | Potency [6] | Potency [7] | Potency [10] | Potency [18] | Potency [11] | Potency [12] | Potency [13] | Potency [14] | Potency [15] | Potency [16]

Cc1cc(-c2ccc(N=Nc3cc(S(=O)(=O)O)c4ccccc4c3N)c(C)c2)ccc1N=Nc1cc(S(=O)(=O)O)c2ccccc2c1N
inactive: Potency [17] | Potency [2] | Potency [3] | Potency [5] | Potency [19] | Potency [7] | Potency [10] | Potency [11] | Potency [12] | Potency [13] | Potency [14] | Potency [15]
active: Potency [4] 12.3 µM

O=C1c2ccccc2C(=O)N1SC1CCCCC1
inactive: Potency [17] | Potency [2] | Potency [5] | Potency [6] | Potency [7] | Potency [8] | Potency [10] | Potency [18] | Potency [11] | Potency [14]
68.5 µM (active) and inactive: Potency [1]

CN1CCC[C@@H]1CCO[C@](C)(c1ccccc1)c1ccc(Cl)cc1
inactive: Potency [1] | Potency [2] | Potency [3] | Potency [5] | Potency [6] | Potency [7] | Potency [8] | Potency [9] | Potency [10] | Potency [18] | Potency [11] | Potency [13] | Potency [14]

C#C[C@]1(O)CC[C@H]2[C@@H]3[C@H](C)CC4=C(CCC(=O)C4)[C@H]3CC[C@@]21C
inactive: Potency [17] | Potency [2] | Potency [3] | Potency [5] | Potency [19] | Potency [7] | Potency [8] | Potency [9] | Potency [10] | Potency [18] | Potency [11] | Potency [12] | Potency [13] | Potency [14]

O=C1NC(=O)[C@@H]2CC=CC[C@H]12
inactive: Potency [1] | Potency [2] | Potency [3] | Potency [5] | Potency [19] | Potency [7] | Potency [8] | Potency [9] | Potency [10] | Potency [18] | Potency [11] | Potency [13] | Potency [14] | Potency [15] | Potency [16]

O=C(c1ccc(O)c(O)c1)c1ccc(O)cc1O
active: Potency [4] 3.85 µM | Potency [6] 31.6 µM [fluorescent] | Potency [9] 35.5 µM
inactive: Potency [17] | Potency [3] | Potency [5] | Potency [19] | Potency [7] | Potency [8] | Potency [10] | Potency [11] | Potency [12] | Potency [13] | Potency [14] | Potency [15]

CN(C)c1ccc(C(=C2C=CC(=[N+](C)C)C=C2)c2ccc(N(C)C)cc2)cc1
active: Potency [1] 10.6 µM and 9.64 µM and 30.6 µM | Potency [2] 11.9 µM and 21.6 µM and 24.3 µM | Potency [3] 54.2 µM
inactive: Potency [5] | Potency [19] | Potency [6] | Potency [7] | Potency [8] | Potency [9] | Potency [10] | Potency [12] | Potency [14] | Potency [15]

CC(C)(C)c1ccc(C(O)CCCN2CCC(C(O)(c3ccccc3)c3ccccc3)CC2)cc1 (centres undefined)
active: Potency [1] 29.8 µM and 18.8 µM
inactive: Potency [17] | Potency [3] | Potency [6] | Potency [7] | Potency [8] | Potency [9] | Potency [10] | Potency [11] | Potency [12] | Potency [13] | Potency [14] | Potency [15] | Potency [16]

CCC(C)n1ncn(-c2ccc(N3CCN(c4ccc(OC[C@H]5CO[C@](Cn6cncn6)(c6ccc(Cl)cc6Cl)O5)cc4)CC3)cc2)c1=O (some centres undefined)
inactive: Potency [17] | Potency [1] | Potency [3] | Potency [5] | Potency [19] | Potency [6] | Potency [7] | Potency [8] | Potency [9] | Potency [10] | Potency [18] | Potency [11] | Potency [12] | Potency [13] | Potency [14]

O=C(O)c1ccc2cc(C(=O)O)ccc2c1
inactive: Potency [1] | Potency [2] | Potency [3] | Potency [4] | Potency [5] | Potency [19] | Potency [6] | Potency [7] | Potency [8] | Potency [9] | Potency [10] | Potency [18] | Potency [11] | Potency [12] | Potency [13] | Potency [14] | Potency [15] | Potency [16]

Cc1cc(C(C#N)c2ccc(Cl)cc2)c(Cl)cc1NC(=O)c1cc(I)cc(I)c1O (centres undefined)
active: Potency [1] 3.35 µM
inactive: Potency [19] | Potency [6] | Potency [7] | Potency [9] | Potency [10] | Potency [18] | Potency [11] | Potency [12] | Potency [14] | Potency [15]

Nc1nc(-c2ccccc2)cs1
inactive: Potency [1] | Potency [2] | Potency [3] | Potency [19] | Potency [7] | Potency [8] | Potency [9] | Potency [10] | Potency [18] | Potency [11] | Potency [12] | Potency [13] | Potency [14] | Potency [15]

CN1CCN(Cc2cc(-c3ccc4[nH]c(=O)oc4c3)co2)[C@@H](c2ccc(F)cc2)C1
active: Potency [16] 42 µM
inactive: Potency [17] | Potency [1] | Potency [3] | Potency [5] | Potency [6] | Potency [7] | Potency [8] | Potency [9] | Potency [10] | Potency [11] | Potency [12] | Potency [13] | Potency [14] | Potency [15]
